Measurements taken from PubChem BioAssay.
Records with an inconclusive call do not appear. For some of these results: Measured potencies and affinities stand elsewhere. Active and inactive are the calls of the source.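 Rule for the calls, unless noted: active = thallium flux through the channel raised or lowered by more than 3 SD from vehicle-only wells, actives on both sides; inactive = the rest.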

What was measured:
[1] = compounds altering circadian rhythm period length – cell-based, LOPAC library, luminescence reporter (AID 2774; call rule not given here;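 note: values are relative to mean of DMSO wells on each plate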); conditions: circadian reporter cells, at 7 µM, actives lie on both sides
[2] = test system: Hepatitis C virus NS3 helicase; assay: blockers of NS3h binding to ssDNA – biochemical, fluorescence polarization, LOPAC1280 library, primary screen (AID 687035; in the data active = inhibition above about 37%); conditions: Purified HCV NS3 helicase, Cy5-dT15 ssDNA binding fluorescence polarization; stronger effect = higher value; concentration not given here
[3] = compounds altering Cy5-DNA-NS3h complex signal – biochemical, LOPAC1280, artefact control for HCV NS3 helicase inhibitor project (AID 687037; call rule not given here); conditions: Cy5-DNA-NS3h complex fluorescence interference counterscreen
[4] = modulation of C. elegans fzo-1 (AID 1259413; call rule not given here;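 note: fzo-1 mutant C. elegans worms in liquid wells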); conditions: C. elegans fzo-1 modulator screen, mean read-out; stronger effect = higher value
[5] = test system: Aerobactin synthetase IucA (Klebsiella pneumoniae, hypervirulent); assay: biochemical IucA inhibition screen of LOPAC library by absorbance (AID 1346212; call rule not given here;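 note: 100% = no compound wells and 0% = no enzyme wells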); conditions: IucA enzyme assay, absorbance (OD) readout; stronger effect = lower value;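 tested at 8 µM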
[6] = blockers of cellular phospholipid synthesis – cell-based, LOPAC library, screen 4, primary screen (AID 1347384; call rule not given here); conditions: animal cells, phospholipid biosynthesis inhibition screen; at 10 µM
F380Y = assay: BK channel mutant inhibitors and activators – cell-based, U2OS BacMam, thallium flux, beta subunits, selectivity assay, profiling panel (AID 1259406); conditions: U2OS BacMam BK variants, at 30 µM;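 note: initial slope of Thallos dye fluorescence rise after thallium is added; log ratio against the mean of 0.3% DMSO vehicle wells on the same plate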
F380Y/beta2Delta = assay: as above; conditions: U2OS BacMam BK variants, at 30 µM
R275C = assay: as above; conditions: U2OS BacMam BK variants, at 30 µM
R275C/beta1 = assay: as above; conditions: U2OS BacMam BK variants, at 30 µM
R275C/beta2Delta = assay: as above; conditions: U2OS BacMam BK variants, at 30 µM
[7] = molecular target: ATP-dependent translocase ABCB1 (Homo sapiens) (UniProt P08183); assay: P-glycoprotein substrate transport blockade – cell-based (AID 377; in the data active = fluorescence slope change above about 50%); conditions: MDR1-expressing cells, fluorescent substrate accumulation slope; stronger effect = higher value; concentration not given here
Sequence of ATP-dependent translocase ABCB1 (Homo sapiens) (P08183 whole entry, looked up): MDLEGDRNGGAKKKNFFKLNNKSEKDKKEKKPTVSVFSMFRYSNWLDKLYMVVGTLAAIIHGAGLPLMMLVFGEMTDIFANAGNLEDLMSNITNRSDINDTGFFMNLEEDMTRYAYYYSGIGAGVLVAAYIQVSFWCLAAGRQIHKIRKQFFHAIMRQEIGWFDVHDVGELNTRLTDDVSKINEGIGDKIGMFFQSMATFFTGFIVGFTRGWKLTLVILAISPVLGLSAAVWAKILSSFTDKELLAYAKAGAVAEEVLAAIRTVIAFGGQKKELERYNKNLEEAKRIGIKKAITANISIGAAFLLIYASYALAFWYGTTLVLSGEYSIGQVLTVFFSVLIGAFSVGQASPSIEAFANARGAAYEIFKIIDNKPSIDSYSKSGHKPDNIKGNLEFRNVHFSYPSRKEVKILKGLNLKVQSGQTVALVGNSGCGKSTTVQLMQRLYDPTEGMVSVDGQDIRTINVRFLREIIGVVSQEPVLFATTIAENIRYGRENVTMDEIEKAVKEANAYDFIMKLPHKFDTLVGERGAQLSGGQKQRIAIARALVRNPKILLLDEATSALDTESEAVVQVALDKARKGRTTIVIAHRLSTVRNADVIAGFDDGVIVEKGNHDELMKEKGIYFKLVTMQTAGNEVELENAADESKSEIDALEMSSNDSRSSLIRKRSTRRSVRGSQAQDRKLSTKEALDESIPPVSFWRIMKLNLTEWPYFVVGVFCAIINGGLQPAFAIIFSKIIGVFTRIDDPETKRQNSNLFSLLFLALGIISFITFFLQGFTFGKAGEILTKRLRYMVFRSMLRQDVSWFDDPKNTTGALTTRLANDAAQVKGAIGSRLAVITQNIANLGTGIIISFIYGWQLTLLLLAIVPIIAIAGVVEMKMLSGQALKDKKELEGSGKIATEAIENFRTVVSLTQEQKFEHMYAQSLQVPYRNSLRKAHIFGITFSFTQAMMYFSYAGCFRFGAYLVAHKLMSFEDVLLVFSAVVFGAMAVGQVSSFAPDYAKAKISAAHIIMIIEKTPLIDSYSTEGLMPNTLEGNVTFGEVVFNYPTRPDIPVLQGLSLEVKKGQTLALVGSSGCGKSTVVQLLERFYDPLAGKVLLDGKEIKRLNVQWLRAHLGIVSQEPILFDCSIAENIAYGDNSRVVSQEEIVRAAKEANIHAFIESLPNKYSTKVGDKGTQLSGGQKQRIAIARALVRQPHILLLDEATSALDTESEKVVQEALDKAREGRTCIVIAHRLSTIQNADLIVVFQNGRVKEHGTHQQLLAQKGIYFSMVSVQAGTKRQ

[8] = compounds altering viability of human ES cells (AID 493140; call rule not given here;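 note: cells exposed to compounds for four days before counting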); conditions: human embryonic stem cell survival screen; stronger effect = higher value
[9] = blockers of polyQ-driven CASP3 activation – cell-based (AID 1583); conditions: polyglutamine-induced caspase-3 activation, cell assay; stronger effect = higher value;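 tested at 10 µM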
[10] = restoration of touch response, mutant HTT neurons – whole organism, C. elegans mechanosensory neurons, N-terminal huntingtin (AID 1599); conditions: C. elegans polyQ-huntingtin mechanosensory neurons, stronger effect = higher value
[11] = glutamate transport activators, MN-1 cells, MN-1 cell line (AID 1612); conditions: MN-1 motor neuron cells, stronger effect = higher value;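 note: tested at 1 µM final; 0% = mean of DMSO vehicle wells on each plate; positive means more glutamate uptake than control and negative means less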
[12] = GFP-Q80 aggregate reduction, neuronal-like cells, cell-based, NGF-treated PC12, GFPQ80 (AID 1614); conditions: PC12 NGF-treated GFP-polyQ80 inclusion reduction;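 note: lower means fewer inclusions and 0 means no inclusions at all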
[13] = 75Q-TubH aggregate inhibition, S. cerevisiae, yeast (AID 1616); conditions: S. cerevisiae 75Q-TubH polyglutamine aggregation suppression; stronger effect = higher value

CN[C@@H]1C[C@@H](c2ccc(Cl)c(Cl)c2)c2ccccc21
active: log fold change Tl+ flux (F380Y/beta2Delta) 0.44 | log fold change Tl+ flux (R275C) -0.12 | log fold change Tl+ flux (R275C/beta1) 0.445 | log fold change Tl+ flux (R275C/beta2Delta) 0.134
inactive: period change [1] 0.04 h | inhibition [2] -2% | fluorescence ratio (interference) [3] 0.9 | mean signal [4] 207 | remaining activity [5] 107% | outcome [6] | log fold change Tl+ flux (F380Y) 0.0202

CCC(COC(=O)c1cc(OC)c(OC)c(OC)c1)(c1ccccc1)N(C)C (stereo unspecified)
active: log fold change Tl+ flux (F380Y) -0.284 | log fold change Tl+ flux (F380Y/beta2Delta) -0.21 | log fold change Tl+ flux (R275C) -0.249 | log fold change Tl+ flux (R275C/beta1) -0.324 | log fold change Tl+ flux (R275C/beta2Delta) -0.495
inactive: mean signal [4] 257

CN(C)C(=O)Oc1cc(OC(=O)N(C)C)cc(C(O)CNC(C)(C)C)c1 (stereo unspecified)
inactive: fluorescence slope change [7] 19% | survival [8] 12.5

CC(C)c1cccc(C(C)C)c1O
inactive: period change [1] 0.005 h | survival [8] 5.17 | inhibition [2] -1% | fluorescence ratio (interference) [3] 1 | mean signal [4] 226 | remaining activity [5] 108% | outcome [6] | log fold change Tl+ flux (F380Y) -0.0182 | log fold change Tl+ flux (F380Y/beta2Delta) -0.0275 | log fold change Tl+ flux (R275C) -0.0316 | log fold change Tl+ flux (R275C/beta1) -0.0537 | log fold change Tl+ flux (R275C/beta2Delta) -0.0157

CC[C@@H](CO)NC(=O)[C@@H]1C=C2c3cccc4c3c(cn4C)C[C@H]2N(C)C1
inactive: period change [1] 0.11 h | fluorescence ratio (interference) [3] 1 | remaining activity [5] 112% | outcome [6]

C=C1C[C@@H]2[C@H](CC[C@]3(C)C(=O)CC[C@@H]23)[C@@]2(C)C=CC(=O)C=C12
inactive: log fold change Tl+ flux (F380Y) -0.00852 | log fold change Tl+ flux (F380Y/beta2Delta) 0.0277 | log fold change Tl+ flux (R275C) -0.00349 | log fold change Tl+ flux (R275C/beta1) 0.0308 | log fold change Tl+ flux (R275C/beta2Delta) 0.00258

c1ccc2c(c1)OCC(C1=NCCN1)O2 (stereo unspecified)
inactive: period change [1] 0.1 h | survival [8] 1.58 | inhibition [2] -7% | fluorescence ratio (interference) [3] 0.9 | remaining activity [5] 109% | outcome [6]

C#CCN(C)[C@H](C)Cc1ccccc1
inactive: fluorescence slope change [7] -18.7% | survival [8] 12.8 | mean signal [4] 258 | log fold change Tl+ flux (F380Y) 0.00891 | log fold change Tl+ flux (F380Y/beta2Delta) -0.0258 | log fold change Tl+ flux (R275C) -0.00358 | log fold change Tl+ flux (R275C/beta1) 0.0188 | log fold change Tl+ flux (R275C/beta2Delta) -0.0448

COc1ccc(C(=O)N2CCCC2=O)cc1
inactive: period change [1] -0.01 h | inhibition [2] -3% | fluorescence ratio (interference) [3] 0.9 | remaining activity [5] 122% | outcome [6]
15.7%: inhibition [9]
1.16: aggregation suppression score [13]
5.51%: glutamate uptake change [11]
2.57: rescue above control [10]
2: inclusion score [12]

CN1CCN(C(=O)O[C@H]2c3nccnc3C(=O)N2c2ccc(Cl)cn2)CC1
inactive: log fold change Tl+ flux (F380Y) -0.0134 | log fold change Tl+ flux (F380Y/beta2Delta) 0.0361 | log fold change Tl+ flux (R275C) 0.0376 | log fold change Tl+ flux (R275C/beta1) 0.0325 | log fold change Tl+ flux (R275C/beta2Delta) 0.0513
active: mean signal [4] 290

CCOC(=O)c1cncn1C(C)c1ccccc1 (stereo unspecified)
inactive: survival [8] 6.08 | log fold change Tl+ flux (F380Y) -0.00492 | log fold change Tl+ flux (F380Y/beta2Delta) 0.0219 | log fold change Tl+ flux (R275C) -0.00746 | log fold change Tl+ flux (R275C/beta1) 0.0125 | log fold change Tl+ flux (R275C/beta2Delta) 0.0301

CN[C@@H](C)[C@H](O)c1ccccc1
inactive: period change [1] -0.07 h

CC[C@]1(O)CC[C@H]2[C@@H]3CCC4=CCCC[C@@H]4[C@H]3CC[C@@]21C
inactive: log fold change Tl+ flux (F380Y) 0.0652 | log fold change Tl+ flux (F380Y/beta2Delta) -0.0162 | log fold change Tl+ flux (R275C) 0.0162
active: log fold change Tl+ flux (R275C/beta1) 0.231 | log fold change Tl+ flux (R275C/beta2Delta) 0.196

NC(=O)OCCCc1ccccc1
inactive: mean signal [4] 256 | log fold change Tl+ flux (F380Y) 0.0271 | log fold change Tl+ flux (F380Y/beta2Delta) 0.0735 | log fold change Tl+ flux (R275C) -0.0501 | log fold change Tl+ flux (R275C/beta1) 0.00561 | log fold change Tl+ flux (R275C/beta2Delta) 0.00928

CCN(CC)CCOC(=O)C(O)(c1ccccc1)c1ccccc1
inactive: mean signal [4] 281 | log fold change Tl+ flux (F380Y) 0.0198 | log fold change Tl+ flux (F380Y/beta2Delta) 0.0439 | log fold change Tl+ flux (R275C) -0.0214 | log fold change Tl+ flux (R275C/beta1) -0.0156 | log fold change Tl+ flux (R275C/beta2Delta) 0.0436

c1ccc2c(c1)Nc1ccccc1S2
inactive: mean signal [4] 265 | log fold change Tl+ flux (F380Y) -0.0351 | log fold change Tl+ flux (F380Y/beta2Delta) 0.033 | log fold change Tl+ flux (R275C) -0.041 | log fold change Tl+ flux (R275C/beta1) 0.0203 | log fold change Tl+ flux (R275C/beta2Delta) -0.0792

NC1=NC(=O)C(c2ccccc2)O1 (stereo unspecified)
inactive: mean signal [4] 245 | log fold change Tl+ flux (F380Y) -0.012 | log fold change Tl+ flux (F380Y/beta2Delta) -0.0196 | log fold change Tl+ flux (R275C) 0.00173 | log fold change Tl+ flux (R275C/beta1) 0.00542 | log fold change Tl+ flux (R275C/beta2Delta) -0.00885
